# Source: PubChem BioAssay AID1527 (The Scripps Research Institute Molecular Screening Center, 2009)
# The whole screen tested about 290,000 compounds, of which about 2,600 (0.9%) were called active. What follows is part of a selection rich in actives, with near analogues and random picks from the rest. A number with no mark means an inactive call.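 How the source made its calls: active means inhibition above the mean of all tested compounds plus 3 SD, cutoff set per screening run (cut at about 7.5% in these data); inactive means the rest.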
# Test system: VIM-2 metallo-beta-lactamase (Pseudomonas aeruginosa)
# Assay: inhibition of VIM-2 nitrocefin hydrolysis – biochemical, epi-absorbance readout, Pseudomonas aeruginosa enzyme, primary screen (AID 1527);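 further: red hydrolysis product quenches plate fluorescence so inhibitors raise well fluorescence; 0% = enzyme with DMSO and 100% = DMSO without enzyme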
# Conditions: purified VIM-2, nitrocefin hydrolysis, epi-absorbance fluorescence; at 5.6 µM; hits give high values
row,Compound,inhibition
1,Cc1[nH][nH]c(=O)c1N=Nc1ccccc1,-4.7%
2,Cc1cc(=O)oc2c(C(=O)c3ccccc3)c(OCC(N)=O)ccc12,-0.26%
3,Cc1ccccc1-n1nc(C)c2cc(C(=O)NC3CC3)sc21,-1.43%
4,CC(C)(C)C(=O)CN1C2=NCCN2c2ccccc21,-3.12%
5,Cc1cc(C)c2nc(SCCC#N)nc(C)c2c1,0.46%
6,CCCCn1c(-c2cccc(C)c2)nc2cc3[nH]c(=O)c(C(C)C)nc3cc21,-2.3%
7,O=C1/C(=C/c2cccs2)CCC1C1CCCC1 (centres undefined),-3.15%
8,O=C(Nc1ccc(S(=O)(=O)N2CCCCCC2)cc1)c1c(F)cccc1F,-0.68%
9,COc1ccc(CNc2ccc3c(c2)CCC3)cc1OC,-1.76%
10,CC(C)(C)CC(=O)Nc1nnc(SCC(=O)NCc2cccs2)s1,20.2% (active)
11,CC(C)c1ccc2oc(=O)cc(CN3CCN(Cc4ccccc4)CC3)c2c1,-0.17%
12,CCC(=C/c1sc2ccc3ccccc3c2[n+]1C)/C=C1\Sc2ccc3ccccc3c2N1C,18.2% (active)
13,O=C(CCCCCn1c(=S)[nH]c2cc3c(cc2c1=O)OCO3)N1CCN(c2ccc(F)cc2)CC1,-4.83%
14,CCOC(=O)c1sc(NC(=S)n2cc(C)cn2)c(C(=O)OCC)c1C,-2.26%
15,CCCCN(C)CCCNC(=O)c1cc(-c2cccs2)nc2ccccc12,-1.4%
16,CC1CC(NC(=O)/C(C#N)=C/c2ccc[nH]2)CC(C)(C)C1 (centres undefined),-3.17%
17,COc1ccc(CN2CC(C(=O)NC3CCCCC3)CC2=O)cc1 (centres undefined),0.64%
18,Cc1cccc2c(=O)n3c(nc12)CCCCC3,-3.47%
19,CC(=O)NC(CC(=O)Nc1cccc(S(=O)(=O)N2CCCC2)c1)c1ccccc1 (centres undefined),-3.12%
20,CCOC(=O)N1CCN(C(=O)C2CCN(c3ncnc4c3sc3cccc(F)c34)CC2)CC1,17.8% (active)
21,Cc1ccccc1OCCOc1ccc([N+](=O)[O-])cc1/C=N/n1cnnc1,-0.56%
22,CCOc1cc(/C=C2\SC(N3CCCCC3)=NC2=O)ccc1O,14.9% (active)
23,CCCNC(=O)CCc1c(C)nc2c(c(C)nn2-c2ccccc2)c1C,-3.85%
24,Cc1ccc(CNC(=O)c2ccc(CS(=O)Cc3cccc(Cl)c3)o2)cc1 (centres undefined),-2.03%

row,Compound,inhibition
1,Cc1cc(Cl)nc(NC(=O)Nc2cccc(Cl)c2)n1,1.05%
2,CCCc1[nH]nc2c1C(c1ccc(Br)s1)C(C#N)=C(N)O2 (centres undefined),8.14% (active)
3,Cc1nnc(SCC(=O)NCc2cccs2)[nH]c1=O,-0.38%
4,Cc1cccn2c(=O)c3cc(C(=O)NC4CCCCC4)sc3nc12,8.99% (active)
5,O=C(NC(=S)Nc1ncccn1)c1ccccc1Br,-1.46%
6,CC(=O)c1cccc(NC(=O)C2CCCN(S(=O)(=O)c3cccc4nonc34)C2)c1 (centres undefined),-0.2%
7,COCCCn1c(SCC(=O)NC2CCCC2)nnc1-c1ccccc1,-3.05%
8,CCCCc1nc2cc(C(=O)NCCc3cnn(C)c3)ccc2o1,1.12%
9,NS(=O)(=O)c1ccc(NC(=O)COC(=O)c2cc3ccccc3oc2=O)cc1,0.95%
10,CCN(CC)c1ccc2cc(C(N)=O)/c(=N\NC(=O)c3ccncc3)oc2c1,17.2% (active)
11,C/C(=N\NS(=O)(=O)c1ccc(Br)cc1)c1cccs1,-5.12%
12,CN(C(=O)c1cc2c(=O)n3ccccc3nc2s1)C1CCCCC1,3.44%
13,CCC(NC(=O)c1cc(COc2ccc(F)c(F)c2)on1)c1ccncc1 (centres undefined),1.14%
14,C=CCOc1cccc(C2NC(=O)c3ccccc3O2)c1 (centres undefined),-2.16%
15,Cc1cc2occ(CC(=O)NNC(=O)c3ccccc3F)c2cc1C,-1.98%
16,Cc1ccc2[nH]c(=O)c(CC(=O)O)c(-c3ccccc3)c2c1,-3.01%
17,N=c1oc2ccccc2cc1C(=O)NCc1ccccc1,-0.7%
18,Cn1c(=O)c(Sc2ccc(Cl)cc2)c(O)c2ccccc21,-2.02%
19,COc1ccc(/C=C/C(=O)NC(=S)N2CCCC(C(N)=O)C2)cc1 (centres undefined),-3%
20,COc1ccc(-c2ccc(CNCCCN3CCOCC3)o2)cc1Cl,-0.71%
21,CC1(C)Cc2c(sc(NC(=O)C(=O)NCC3CCCO3)c2C(=O)O)CO1 (centres undefined),-1.53%
22,CCn1c(Cc2ccc(OC)cc2)nnc1SCC(=O)Nc1ccc(N2CCOCC2)cc1,-1.86%
23,COC(=O)c1ccc(-c2noc(CN(Cc3ccccn3)CC3CCCO3)n2)cc1 (centres undefined),19.8% (active)
24,N#Cc1c2c(c(-c3ccccc3)[nH]c1=O)CCCC2,-0.97%

row,Compound,inhibition
1,CN(C)CCCn1c(=O)n(Cc2ccccc2)c(=O)c2c3c(sc21)CCCCC3,-0.19%
2,CCOCCn1c(-c2ccccc2)nc2ccccc21,-2.42%
3,O=C(/C=C/c1ccc2c(c1)OCCO2)c1ccc(O)cc1,0.15%
4,O=C(NCCCc1ccccc1)C(=O)NCC1OCCN1S(=O)(=O)c1ccccc1 (centres undefined),-2.36%
5,COC(=O)c1c(NC(=O)c2ccc(S(=O)(=O)N3CCOCC3)cc2)sc2c1CCN(C(C)C)C2,60.3% (active)
6,CCc1nc(Nc2ccc3nccnc3c2)c2oc3ccccc3c2n1,6.61%
7,COc1ccc(C(=O)C2CCCN(C(=O)c3cc(C)on3)C2)cc1F (centres undefined),-2.54%
8,Cn1c(=O)cc(OCCCC(=O)N2CCN(Cc3ccc4c(c3)OCO4)CC2)c2ccccc21,9.27% (active)
9,O=C(Nc1ccc(N2CCOCC2)c(Cl)c1)c1ccc(S(=O)(=O)N2CCOCC2)cc1,-1.9%
10,O=C(NCCc1cccc(F)c1)C1CCCN(c2nc3ccccc3s2)C1 (centres undefined),0.44%
11,COc1ccc(C(C(=O)NC2CCCCC2)N(C(=O)c2snc(C(N)=O)c2N)c2ccccc2OC)cc1 (centres undefined),-3.87%
12,COC(=O)c1ccccc1NC(=S)NC(=O)c1ccccc1F,-1.44%
13,Cc1cc(NCc2ccco2)n2c(nc3ccccc32)c1C#N,23.1% (active)
14,COC(=O)N/N=C/c1ccc(-c2ccc(Cl)c(Cl)c2)o1,-1.8%
15,CCC1CCCCN1CCCNC(=O)C1CCC(Cn2c(=O)[nH]c3ccccc3c2=O)CC1 (centres undefined),-4.77%
16,COC(=O)CN1C(=O)[C@H]2[C@@H](C3CC3)N3C(=O)CN(Cc4ccc(-c5ccccc5)cc4)C(=O)[C@@]3(Cc3ccccc3)[C@H]2C1=O,-2.72%
17,Cn1c(C(=O)NCCN2CCc3ccccc3C2)cc2c(=O)[nH]c3ccccc3c21,6.06%
18,CN(C)CCCN(C(=O)c1ccc(S(=O)(=O)N2CCCc3ccccc32)cc1)c1nc2ccc(F)cc2s1,-1.07%
19,Cc1ccccc1NC(=S)NC(=O)Cc1ccc(Cl)cc1,-0.97%
20,Cc1cc(OCC(=O)Nc2c(C)n(C)n(-c3ccccc3)c2=O)ccc1[N+](=O)[O-],-4.47%
21,COc1ccc(-n2c(-c3ccc(OC)c(OC)c3)n[nH]c2=S)cc1,9.11% (active)
22,CCOC(=O)c1oc2c(CN3CCN(C)CC3)c(O)ccc2c(=O)c1-c1ccc(Br)cc1,2.09%
23,Clc1ccc2nc(-c3ccccc3)nc(C(Cl)Cl)c2c1,-4.99%
24,Nc1cccc2c1C(=O)N(Cc1nnc(-c3ccccc3Br)o1)C2=O,13.6% (active)

row,Compound,inhibition
1,C[C@H](NC(=O)[C@@H]1Cc2ccccc2CN1C(=O)OC(C)(C)C)C(=O)NC1CCCC1,-2.43%
2,O=C1c2ccccc2C(=O)c2c1cccc2N1CCN(Cc2ccccc2)CC1,-2.44%
3,Cc1nc2ccccc2c2oc(C(=O)NCCCN3CCC(C)CC3)cc12,16.2% (active)
4,COc1ccccc1CNC(=O)C1CCN(C(=O)[C@@H]2Cc3ccccc3CN2)CC1,-1%
5,Cc1nn(C)c(Oc2ccccc2)c1CCNS(=O)(=O)c1ccc(F)cc1,-2.13%
6,O=C(C1CCN(S(=O)(=O)c2ccc(Br)s2)CC1)N1CCN(c2ccccc2)CC1,-3.44%
7,COc1ccc(/C=N/N(C)C2=NS(=O)(=O)c3ccccc32)cc1OC,18.5% (active)
8,COc1ccc(N(CC(=O)Nc2cccc3ccccc23)S(C)(=O)=O)c(OC)c1,-2.25%
9,Cn1c(C(=O)NCCCN2CCN(c3cccc(Cl)c3)CC2)cc2c(=O)n(C)c3ccccc3c21,-1.03%
10,Cc1nn(C)cc1N1C(=O)c2cccc3c(N)ccc(c23)C1=O,21.7% (active)
11,COc1cc(/C=N/Nc2nn3cnnc3c3ccccc23)cc(OC)c1OC,25.2% (active)
12,CC(=O)Oc1ccc(-c2nc3c(C)cccc3c(=O)o2)cc1,-0.68%
13,COc1nc(N=C(N)N)nc2c(C)cccc12,14.3% (active)
14,CSc1cccc(NC(=O)CN2C(=O)COc3ccc(S(=O)(=O)N4CCOCC4)cc32)c1,-1.26%
15,COc1cc(-c2cc(C(=O)OCC(=O)Nc3ccc4c(c3)OCO4)c3ccccc3n2)cc(OC)c1OC,2.83%
16,COc1ccc(NS(=O)(=O)c2cc3c(cc2C)N(C(C)=O)CCO3)cc1,-3.48%
17,O=C(NCCCN1CCOCC1)c1ccccc1NS(=O)(=O)c1ccc(F)cc1,-1.71%
18,Cc1cc2nc3c(=O)n(Cc4ccccc4)c(=O)[nH]c3nc2cc1N,13.2% (active)
19,COc1ccc(OCCn2ccnc2C)cc1,0.01%
20,COc1ccc(/C=C2\CCCC3C2=NN(C(=O)c2scnc2C)C3c2ccc(OC)cc2)cc1 (centres undefined),-4.89%
21,COc1ccccc1/C=N\Nc1cc(C)nc(-n2nc(C)cc2C)n1,-5.24%
22,Cc1ccc(NC(=O)CSc2cccc3cccnc23)c(C)c1,-0.55%
